Results published in PubChem BioAssay.
Activity calls are given as the source filed them. No rule for the calls is given here.

Each compound was assayed against Pantothenate synthetase (Mycobacterium tuberculosis (strain ATCC 25618 / H37Rv)) (UniProt P9WIL5) (assay: Coupled enzyme confirmation of inhibitors against recombinant Mtb PanC (AID 375;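 also: 0% = full reaction with vehicle and 100% = no enzyme background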)). Conditions: coupled enzyme assay; at 10 µM, stronger effect = higher value.
Sequence of Pantothenate synthetase (Mycobacterium tuberculosis (strain ATCC 25618 / H37Rv)) (P9WIL5 whole entry, looked up): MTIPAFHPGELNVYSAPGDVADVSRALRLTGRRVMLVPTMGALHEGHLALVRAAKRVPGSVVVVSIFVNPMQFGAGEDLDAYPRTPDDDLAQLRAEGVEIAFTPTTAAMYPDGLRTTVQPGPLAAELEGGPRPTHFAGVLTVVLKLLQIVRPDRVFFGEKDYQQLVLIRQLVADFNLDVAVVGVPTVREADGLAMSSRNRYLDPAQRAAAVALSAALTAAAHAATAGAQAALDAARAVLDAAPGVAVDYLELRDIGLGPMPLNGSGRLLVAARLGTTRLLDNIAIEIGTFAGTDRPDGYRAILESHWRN

SMILES	inhibition
COc1ccc(NC(=O)C2CCCN(S(=O)(=O)c3cccc4cccnc34)C2)cc1OC (stereo not given)	0% (inactive)
COc1cccc(-c2nc(-c3ccc(NC(=O)Cc4ccccc4OC)cc3)no2)c1	11% (inactive)
CCOC(=O)C1=C(N)OC2=C(C(=O)CC(C)(C)C2)C1c1ccco1 (stereo not given)	5% (inactive)
Fc1cccc(NCc2cn3ccccc3n2)c1	0% (inactive)
COc1ccc(NC(=O)CN2CCN(CC(=O)Nc3cc(OC)cc(OC)c3)CC2)cc1	8% (inactive)
COc1ccc(Cl)cc1Nc1nc(C)cc(=O)[nH]1	3% (inactive)
COCCNC(=O)C(c1ccc(O)cc1)N(Cc1ccco1)C(=O)CCC(=O)Nc1nccs1 (stereo not given)	1% (inactive)
COc1ccc(CCNC(=O)CSc2nnnn2-c2ccccc2OC)cc1OC	5% (inactive)
O=C(Cn1ncc2c(=O)oc3ccccc3c21)NCC1CCCO1 (stereo not given)	4% (inactive)
Cn1c(=O)[nH]c(=O)c2c1nc(N1CCOCC1)n2CC(O)COc1ccc2ccccc2c1 (stereo not given)	0% (inactive)
COc1ccc(-n2ccnc2SCC(=O)NCc2ccc3c(c2)OCO3)cc1	1% (inactive)
c1coc(CN(Cc2cccs2)Cc2nnnn2C2CCCCC2)c1	0% (inactive)
CCc1ccc(CCC(=O)Nc2ccc(C)c(C)c2)o1	4% (inactive)
C=CCNC(=O)c1ccc(Cl)cc1Cl	0% (inactive)
COc1cc(S(=O)(=O)NC2CCCCC2C)ccc1Cl (stereo not given)	0% (inactive)
C=C(C)CSc1nnc2[nH]c(=O)cc(N)n12	0% (inactive)
CN(C)C(=O)C12CCC(C)(c3nc4ccccc4nc31)C2(C)C (stereo not given)	4% (inactive)
Cc1nnc(SC(=O)N2c3ccccc3Sc3ccccc32)s1	6% (inactive)
CCOc1ccc(N2C(=O)CC(N3CC(C)OC(C)C3)C2=O)cc1 (stereo not given)	0% (inactive)
COC(=O)C1(C(=O)OC)Sc2ccccc2C1=O	3% (inactive)

SMILES	inhibition
Clc1ccc(OCCCn2cncn2)cc1Cl	0% (inactive)
c1ccc(Nc2ccccc2Nc2ccccn2)nc1	0% (inactive)
Brc1ccc2[nH]c3nc(SCCN4CCOCC4)nnc3c2c1	0% (inactive)
CCOc1ccccc1-n1nnnc1SCC(=O)Nc1cc2oc3ccccc3c2cc1OC	0% (inactive)
NC(=O)c1ccsc1NC(=O)COC(=O)Cc1ccsc1	3% (inactive)
Cc1ccc(-n2ncc3c(N4CCN(c5ccccc5)CC4)ncnc32)c(C)c1	0% (inactive)
CCCc1cc(=O)n2[nH]c(-c3ccc(Br)cc3)cc2n1	0% (inactive)
O=C(NCc1ccccc1)c1cc(-c2ccco2)on1	0% (inactive)
CCC(C)NC(=O)CS(=O)(=O)Cc1nc(-c2cccc(OC)c2)oc1C (stereo not given)	0% (inactive)
CCOCCCNC(=O)C(NC(=O)c1ccccn1)c1ccc(C)cc1 (stereo not given)	0% (inactive)
O=C(CSc1nnc(-c2ccncc2)n1-c1ccc(F)cc1)NC(=O)NCc1ccco1	0% (inactive)
COc1ccc2c(CC(=O)Nc3nnc(C4CC4)s3)coc2c1	0% (inactive)
CCOC(=O)C(CC)(CCC(=O)O)c1csc(N)n1 (stereo not given)	0% (inactive)
CC(C)(C)c1nnc(NC(=O)C2CCN(c3ncccn3)CC2)s1	1% (inactive)
CCOc1ccccc1NC(=O)C1CCCN(C(=O)NCc2ccccc2)C1 (stereo not given)	8% (inactive)
Nc1ccc(Sc2nnnn2-c2ccccc2)c(Cl)c1	6% (inactive)
COc1ccc(C2CC(=O)c3cnc(NC(=O)c4ccccc4OC)nc3C2)c(OC)c1 (stereo not given)	8% (inactive)
Cn1c(=O)c2c(nc(-n3ccnc3)n2C)n(C)c1=O	0% (inactive)
CCOC(=O)c1sc2nc(C)cc(C)c2c1N	0% (inactive)
Cc1ccc(-c2noc(CCC(=O)NCCc3ccccc3Cl)n2)cc1	1% (inactive)
